aDG glyco act: alpha-DG glycosylation activation | Pro5-aDG cells, alpha-DG glycosylation AlphaScreen (IIH6); 0% Pro5, 100% B10-LARGE cell signal | activation, % at 10 µM | actives 0.22% (n = 360,000) | AID 624168;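 active = activation of at least 8% versus controls, or a plate z-score of at least 8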;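 also: Pro5 are CHO cells carrying HIG-tagged alpha-DG that lacks glycosylation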
GC-B act: GC-B (human) receptor activation; HEK293-GC-B cells, CNP EC30, cGMP TR-FRET; 0% at EC30 CNP, 100% saturating CNP; activation, % at 10 µM; actives 0.11% (n = 370,000); AID 1920062;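 active = activation at 10 µM reaching about 35% in either raw or pattern-adjusted values, limit read from the data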
FAS TE block: blocks the thioesterase domain of human fatty acid synthase; P49327; inhibition, % at 15 µM; AID 602261; actives 0.67% (n = 360,000); recombinant FAS-TE, OMFH fluorogenic substrate, fluorescence endpoint;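 active = compounds whose normalised, plate-corrected inhibition of enzyme fluorescence in the single-dose primary screen is 50% or more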;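 also: 0% = DMSO with enzyme and 100% = substrate without enzyme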
GC-A act: GC-A (human) enzyme activation; HEK293 GC-A cells, cGMP TR-FRET, EC30 ANP; 0% at EC30 ANP, 100% saturating ANP; activation, % at 10 µM; actives 0.14% (n = 370,000); in the data active = activation above about 40%
Target sequence (P16066 whole entry, looked up): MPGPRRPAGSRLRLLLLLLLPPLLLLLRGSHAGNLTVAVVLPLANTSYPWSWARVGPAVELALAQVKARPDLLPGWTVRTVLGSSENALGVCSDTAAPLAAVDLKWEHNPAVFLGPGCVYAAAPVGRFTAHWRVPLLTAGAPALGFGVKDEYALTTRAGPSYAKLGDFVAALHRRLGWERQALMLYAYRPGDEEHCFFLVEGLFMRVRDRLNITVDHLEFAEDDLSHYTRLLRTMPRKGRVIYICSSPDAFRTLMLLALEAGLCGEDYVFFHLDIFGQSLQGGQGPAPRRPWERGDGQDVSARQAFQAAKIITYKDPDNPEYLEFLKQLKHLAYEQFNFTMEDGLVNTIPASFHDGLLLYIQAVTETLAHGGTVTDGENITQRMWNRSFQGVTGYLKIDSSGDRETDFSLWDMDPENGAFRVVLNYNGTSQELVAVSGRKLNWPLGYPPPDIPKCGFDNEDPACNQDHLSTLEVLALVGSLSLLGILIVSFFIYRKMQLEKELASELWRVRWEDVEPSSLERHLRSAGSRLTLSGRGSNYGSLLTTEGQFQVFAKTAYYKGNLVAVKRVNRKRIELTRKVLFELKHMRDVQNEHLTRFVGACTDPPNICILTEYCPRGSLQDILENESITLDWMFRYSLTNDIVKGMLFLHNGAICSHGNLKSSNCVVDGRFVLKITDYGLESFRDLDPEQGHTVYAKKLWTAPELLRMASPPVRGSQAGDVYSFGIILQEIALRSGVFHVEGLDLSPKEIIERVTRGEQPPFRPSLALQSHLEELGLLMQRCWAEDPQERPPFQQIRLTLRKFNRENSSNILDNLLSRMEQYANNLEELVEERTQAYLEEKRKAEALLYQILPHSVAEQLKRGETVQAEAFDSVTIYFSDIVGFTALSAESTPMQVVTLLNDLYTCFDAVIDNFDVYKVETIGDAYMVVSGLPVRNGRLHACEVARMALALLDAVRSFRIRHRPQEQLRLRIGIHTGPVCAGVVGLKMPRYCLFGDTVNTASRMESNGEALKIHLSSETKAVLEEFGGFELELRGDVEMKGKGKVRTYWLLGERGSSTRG
FAS-TE inh conf: FAS thioesterase (human) inhibition, confirmation. actives 45% (n = 2,300). shares compounds with FAS TE block. inhibition, % at 15 µM. recombinant FAS-TE, OMFH fluorogenic substrate, fluorescence;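 active = compounds inhibiting the enzyme by at least 50% at 15 µM in any one of the replicates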;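 also: 0% = enzyme with DMSO only and 100% = wells lacking enzyme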
* hit, by the source's call; . = no result shown. Only some compounds are listed: those with a hit (about 1.1% of all), similar ones and a draw of the others.

SMILES	aDG glyco act	GC-B act	FAS TE block	GC-A act	FAS-TE inh conf
COC(=O)c1c(NC(=O)Cn2cc([N+](=O)[O-])cn2)sc2c1CCC2	0	-8	51*	-4	12
COc1ccc(NC(=O)CN2CCN(c3nc(-c4ccc(F)cc4)cs3)CC2)c(OC)c1	0	6	54*	-2	22
CC(C)(C)c1ccc(CSc2nnc(-c3ccccn3)n2Cc2ccco2)cc1	0	-7	53*	-8	13
CCOC(=O)CC[C@@H]1CC[C@]2(CCCN(Cc3nccn3C)C2)O1	.	-5	.	2	.
C[N+]1=C(N)NC2=C3CCCCC3n3c(=O)n(-c4ccccc4)c(=O)n3C2C1 (stereo not drawn)	.	5	.	0	.
CCC[C@H]1[C@@H](OC(=O)NCCc2ccccc2)CC[C@@]23CCCN2C(=O)CCC[C@@H]13	.	-11	.	-17	.
COc1ccccc1C(=O)Oc1ccccc1C(=O)Nc1ccccc1	0	-4	-4	-1	.
O=C(CN1C(=O)S/C(=C\c2ccccc2)C1=O)Nc1cc([N+](=O)[O-])ccc1O	0	-2	81*	4	82*
CN(Cc1ccccc1)CC(O)COc1ccc(CNCc2ccc(Cl)s2)cc1 (stereo not drawn)	6.2*	-8	-1	2	.
COc1cc(/C=C/C(=O)Nc2ccc(N3CCCCC3)c(S(=O)(=O)Nc3ccccc3Cl)c2)cc(OC)c1OC	1	3	58*	-4	12
COc1cc(-c2csc(N3CCC(C(N)=O)CC3)n2)cc(OC)c1OC	.	-4	.	0	.
CCOC(=O)CCSc1nc2c(c(C(F)(F)F)c1C#N)CCC2	0	5	71*	1	65*
CCNC(=O)N(C)[C@H]1C[C@H]2c3[nH]c4c(-c5cccc(C)c5)cccc4c3CCN2C(=O)[C@H]1[C@H](C)O	.	-6	.	-5	.
CC(=O)N1CCN(c2ccccc2NC(=O)c2ccc(-c3cccc([N+](=O)[O-])c3)o2)CC1	0	2	66*	1	42*
Cc1ccc2nc(SCC(=O)N3N=C(c4cccs4)CC3c3ccc(F)cc3)nc(=O)n2c1 (stereo not drawn)	1	5	42	2	.
Cn1c(=O)c2c(ncn2Cc2ccc(O)c([N+](=O)[O-])c2)n(C)c1=O	.	-4	.	-2	.
O=C(CSc1nnc(-c2ccccn2)n1-c1ccccc1)c1ccc(Cl)c(Cl)c1	.	-3	.	-4	.
Cc1ccc(-c2cc(C(F)F)n3ncc(C(=O)Nc4c(C)nn(Cc5c(Cl)cccc5Cl)c4C)c3n2)cc1	1	-4	15	-1	.
CCc1ccc(S(=O)(=O)c2nnn3c2nc(N2CCOCC2)c2ccccc23)cc1	0	5	60*	11	36*
O=C(CN1CCSC1=NCc1ccccc1)c1ccc(Cl)c(Cl)c1	0	-5	54*	-7	41
O=C(C[C@H]1C[C@H](C(=O)N2CCOCC2)[C@@]2(CCC3CCCC3)c3[nH]c4ccc(Cl)cc4c3CCN2C1=O)NCCCn1ccnc1	0	3	55*	-3	23
O=C(Nc1ccc(S(=O)(=O)Nc2ncccn2)cc1)c1cccnc1	0	2	-10	2	.
COc1ccc2[nH]c3c(c2c1)CCN1C(=O)C(CC(=O)NC/C=C(\C)CCC=C(C)C)C[C@H](C(=O)N2CCOCC2)[C@@]31CCC1CCCC1 (stereo partly drawn)	0	2	5	-4	.
Nc1[nH]c(C(=O)c2ccc(Br)cc2)c(-c2ccccc2)c1C(=O)NCCc1c[nH]c2ccccc12	.	-5	.	-7	.
COCCNC(=O)[C@]1(C#N)CC(=O)N(C)[C@@H]1c1ccccc1	.	-1	.	4	.
SMILES	aDG glyco act	GC-B act	FAS TE block	GC-A act	FAS-TE inh conf
CCN(Cc1ccccc1)C(=O)COC(=O)c1cc(Cl)nc(Cl)c1	0	2	55*	-4	66*
CCOc1ccc(NC(=O)c2cc([N+](=O)[O-])ccc2N2CCOCC2)cc1	0	4	55*	-2	65*
Cc1ccc(-n2c(SCC(=O)Nc3cc(S(=O)(=O)N4CCOCC4)ccc3Cl)nc3ccccc3c2=O)cc1	0	9	95*	2	-6
CCCCN1CCS(=O)(=O)N(Cc2cn(Cc3cccc(Cl)c3)nn2)C(C(=O)OC)C1 (stereo not drawn)	.	-1	.	-1	.
COc1ccc(S[C@]2(C(=O)N3CCOCC3)CC(=O)N(c3ccc(C#N)cc3)[C@@H]2c2ccc(OC)cc2)cc1	.	-12	.	-12	.
CCN(C(=O)CN1CCN(c2nc(-c3ccccc3)cs2)CC1)c1ccccc1C	.	-4	.	1	.
O=C(COc1ccc([N+](=O)[O-])cc1)NCCC1=CCCCC1	0	-3	63*	4	64*
CCOC1=C2CN(S(=O)(=O)c3ccc(Cl)cc3)[C@H](c3ccccc3)C[C@@H]2N(S(=O)(=O)c2ccc(C)cc2)[C@H](c2ccccc2)C1	1	2	19	3	.
CC1Cc2cc(S(=O)(=O)N3CCN(C)CC3)ccc2N1C(=O)C1CC1 (stereo not drawn)	0	3	-6	1	.
O=C(NC(Nc1ncc(S(=O)(=O)c2ccc([N+](=O)[O-])cc2)s1)(C(F)(F)F)C(F)(F)F)c1ccc(Cl)cc1	0	12	61*	5	44*
O=C(Nc1ccccc1C(=O)Nc1nnc(C(F)(F)F)s1)c1ccccc1	0	8	53*	15	46*
O=C(Nc1ccccc1[N+](=O)[O-])OCC=Cc1ccccc1	0	4	55*	2	59*
COC(=O)C1CN(Cc2ccc(C)cc2)CCS(=O)(=O)N1Cc1cn(Cc2ccc(C)cc2)nn1 (stereo not drawn)	.	0	.	-4	.
CC(C)(C)c1ccc(C(=O)NCC(=O)OCc2ccc([N+](=O)[O-])cc2)cc1	0	-4	71*	-3	83*

Screening data deposited in PubChem by Sanford-Burnham Center for Chemical Genomics.
